Measurements taken from PubChem BioAssay (Tox21).
Values joined by “and” are separate entries in the source; they are usually repeats but may differ in a detail not shown here. Equal values may be shown once. Results filed as inconclusive are left out. The source holds several records for some structures; these can differ, active in one and inactive in another. Active and inactive are the calls of the source. Calls follow the shape of the dose curve; as a rule, active = well fitted cell-killing curve with a large enough effect in the repeat runs; inconclusive = weak or mixed curves, or effect the other way; inactive = flat fitted curve, though single readings scatter.

Experiment: qHTS RealTime-Glo MT Cell Viability Assay in HepG2 cells - 40 hour (AID 1224870); also: nearly all actives have a fitted effect of over 50% in size
Conditions: RealTime-Glo luminescence; series mostly up to 76.8 µM; activity change, negative = cytotoxic: at the top concentration
Source text: National Center for Advancing Translational Sciences [NCATS]
NIH Chemical Genomics Center [NCGC]
U.S. Environmental Protection Agency [EPA]
National Institutes of Environmental Health Sciences [NIEHS]
National Toxicology Program [NTP]
U.S. Food and Drug Administration [FDA]
Measure of cell viability is critical in the cell-base assay. Analysis of cell viability is necessary for the characterization of cell responses to cytotoxic drugs and environmental stress. A RealTime-Glo MT Cell Viability Assay to monitor cell viability in real time of continues cell culture during 40 hours of compound treatment was used to screen Tox21 10K library compounds in HepG2 cells. The RealTime-Glo MT Cell Viability Assay is a nonlytic, homogeneous, bioluminescent method to measure cell viability in real time using a simple, plate-based method. The assay involves adding NanoLuc luciferase and a cell-permeant prosubstrate to cells in culture. Viable cells reduce the proprietary prosubstrate to generate a substrate for NanoLuc luciferase. This substrate diffuses from cells into the surrounding culture medium, where it is rapidly used by the NanoLuc Enzyme to produce a luminescent signal. The signal correlates with the number of viable cells, making the assay well suited for cytotoxicity studies.
Tox21 Assay Protocol Summary:
The mixture of HepG2 cell suspension and reagents were dispensed at 600cells/6 ul/well in 1536-well tissue culture treated black solid bottom plates using a Multidrop dispenser. After the assay plates were incubated at a 37 C/5% CO2 incubator for 5 hours, 23 nL of compounds dissolved in DMSO, positive and negative controls was transferred to the assay plate by a pintool work station. The plates were incubated at 37 C for 40 hours. The luminescence intensity were measured at 0h, 8h, 16h, 24h, 32h and 40h time points using ViewLux plate reader during compound treatment.
% is scaled to controls: 0 for no effect and ±100 for the full control effect; potency is read from the fitted curve at half-maximal effect.

**Q.** For `CC(C)C1CCC(Cc2ccc(Cl)cc2)C1(O)Cn1cncn1` (stereo not given), which Potency is on record?
**A.** The Potency was 48.5 µM (active).

**Q.** For `O=CC(Br)(Br)Br`, which Potency is on record?
**A.** Its Potency is 43.5 µM (active).

**Q.** For `CCOC(=O)CC(=O)CCl`, which “activity change, negative = cytotoxic” value is on record?
**A.** The value was 0.271% (inactive).

**Q.** Which “activity change, negative = cytotoxic” value does the source give for `BrC(Br)C(Br)(Br)Br` here?
**A.** The value was -3.76% (inactive).

**Q.** With `Nc1c(Oc2ccccc2)cc(O)c2c1C(=O)c1ccccc1C2=O` as the compound, how does the “activity change, negative = cytotoxic” value read?
**A.** Its value is 3.58% [at 35.3 µM] (inactive).

**Q.** For `Oc1c(Cl)c(Cl)cc(Cl)c1Cl`, which “activity change, negative = cytotoxic” value is on record?
**A.** The value was -1.18% (inactive).

**Q.** With `CC1(C)CN=C(NN=C(/C=C/c2ccc(C(F)(F)F)cc2)/C=C/c2ccc(C(F)(F)F)cc2)NC1` as the compound, how does the Potency read?
**A.** The Potency was 15.5 µM (active).

**Q.** With `CCOP(=S)(OCC)SCS(=O)(=O)CC` as the compound, how does the “activity change, negative = cytotoxic” value read?
**A.** The value was -9.94% (inactive).

**Q.** For `S=C=Nc1cccc2ccccc12`, which “activity change, negative = cytotoxic” value is on record?
**A.** Its value is 5.08% (inactive).

**Q.** For `CCc1ccccc1C`, which “activity change, negative = cytotoxic” value is on record?
**A.** Its value is -0.0358% (inactive).

**Q.** Which “activity change, negative = cytotoxic” value does the source give for `Clc1ccc(Oc2ccccc2)cc1` here?
**A.** The value was 0.514% (inactive).

**Q.** With `CCCN(CCC)CCc1c[nH]c2ccccc12` as the compound, how does the “activity change, negative = cytotoxic” value read?
**A.** Its value is -9.97% (inactive).

**Q.** For `COc1ccc(OC)c(C=O)c1`, which “activity change, negative = cytotoxic” value is on record?
**A.** Its value is -0.905% (inactive).

**Q.** With `O=C(O)C1C2CCC(O2)C1C(=O)O` (stereo not given) as the compound, how does the Potency read?
**A.** Its Potency is “inactive”.

**Q.** For `CN(C)C(=S)S`, which Potency is on record?
**A.** Its Potency is “inactive and 9.77 µM (active)”.

**Q.** For `Oc1cccc(-c2ccccc2)c1`, which “activity change, negative = cytotoxic” value is on record?
**A.** The value was 0.958% (inactive).

**Q.** With `S=C(SSC(=S)N1CCCCC1)N1CCCCC1` as the compound, how does the Potency read?
**A.** Its Potency is 0.213 µM (active).

**Q.** With `Nc1ccc([N+](=O)[O-])cc1Cl` as the compound, how does the “activity change, negative = cytotoxic” value read?
**A.** Its value is -0.738% (inactive).

**Q.** Which Potency does the source give for `COc1cccc(C(=O)CCN[C@@H](C)[C@H](O)c2ccccc2)c1` here?
**A.** Its Potency is 23.9 µM (active).

**Q.** Which “activity change, negative = cytotoxic” value does the source give for `N#CCCO` here?
**A.** Its value is 2.15% (inactive).

**Q.** Which “activity change, negative = cytotoxic” value does the source give for `c1ccc2c(c1)[nH]c1cnccc12` here?
**A.** Its value is 5.52% (inactive).

**Q.** Which “activity change, negative = cytotoxic” value does the source give for `Oc1c(Br)c(Br)c(Br)c(Br)c1Br` here?
**A.** Its value is -2.48% (inactive).

**Q.** For `CCCCOCN(C(=O)CCl)c1c(CC)cccc1CC`, which “activity change, negative = cytotoxic” value is on record?
**A.** Its value is -20.5% (inactive).

**Q.** For `CC(C)(C)C(O)C(Oc1ccc(-c2ccccc2)cc1)n1cncn1` (stereo not given), which “activity change, negative = cytotoxic” value is on record?
**A.** Its value is 8.84% (inactive).

**Q.** With `C=COCCCl` as the compound, how does the “activity change, negative = cytotoxic” value read?
**A.** Its value is 10.7% (inactive).

**Q.** With `COC(=O)N(C(=O)N1CO[C@@]2(C(=O)OC)Cc3cc(Cl)ccc3C2=N1)c1ccc(OC(F)(F)F)cc1` as the compound, how does the “activity change, negative = cytotoxic” value read?
**A.** The value was -14.3% (inactive).

**Q.** With `C[C@]12CC[C@@H]3c4ccc(OC(=O)N(CCCl)CCCl)cc4CC[C@H]3[C@@H]1CC[C@@H]2O` as the compound, how does the “activity change, negative = cytotoxic” value read?
**A.** Its value is -0.123% [at 35.3 µM] (inactive).

**Q.** For `COP(=S)(OC)Oc1cc(Cl)c(Br)cc1Cl`, which “activity change, negative = cytotoxic” value is on record?
**A.** Its value is -0.801% (inactive).

**Q.** With `c1ccc(OCC2CO2)cc1` (stereo not given) as the compound, how does the “activity change, negative = cytotoxic” value read?
**A.** The value was 1.9% (inactive).

**Q.** For `BrC(Br)Br`, which “activity change, negative = cytotoxic” value is on record?
**A.** The value was -5.2% (inactive).

**Q.** For `CCOc1cc(C(C)(C)C)ccc1C1COC(c2c(F)cccc2F)=N1` (stereo not given), which “activity change, negative = cytotoxic” value is on record?
**A.** The value was -7.18% [at 35.3 µM] (inactive).

**Q.** For `CC(C)Oc1cccc(NC(=O)c2ccccc2C(F)(F)F)c1`, which “activity change, negative = cytotoxic” value is on record?
**A.** The value was -2.08% (inactive).

**Q.** With `N#CCCC(Br)(C#N)CBr` (stereo not given) as the compound, how does the Potency read?
**A.** Its Potency is 38.9 µM (active).

**Q.** With `Oc1ccc(C2(c3ccc(O)cc3)CCCCC2)cc1` as the compound, how does the “activity change, negative = cytotoxic” value read?
**A.** The value was 2.65% (inactive).

**Q.** Which “activity change, negative = cytotoxic” value does the source give for `CCCCCCCCCBr` here?
**A.** The value was 13.2% (inactive).

**Q.** For `CC(C)CC(C)N` (stereo not given), which “activity change, negative = cytotoxic” value is on record?
**A.** The value was 1.72% (inactive).

**Q.** For `CNC(C)Cc1ccc2c(c1)OCO2` (stereo not given), which “activity change, negative = cytotoxic” value is on record?
**A.** Its value is -7.66% (inactive).

**Q.** For `O=[N+]([O-])c1cc([N+](=O)[O-])c2ccccc2c1`, which “activity change, negative = cytotoxic” value is on record?
**A.** The value was 5.31% (inactive).

**Q.** With `CN(C)C1CSSSC1` as the compound, how does the “activity change, negative = cytotoxic” value read?
**A.** Its value is -0.606% (inactive).

**Q.** For `CCCN(CC)CC1COC2(CCC(C(C)(C)C)CC2)O1` (stereo not given), which “activity change, negative = cytotoxic” value is on record?
**A.** Its value is 1.07% (inactive).
